# An excerpt weighted towards active compounds, which were near 1.8% of everything screened.
# EP2 antag: blocks the human prostaglandin E2 receptor EP2; P43116; C6 glioma cells expressing human EP2, cAMP TR-FRET; cells stimulated with saturating PGE2; inhibition, % at 25 µM; 260,000 compounds, 0.52% hits; AID 1422;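 active = percent inhibition above 40 after rounding to a whole number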;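 note: rat C6 glioma host cells with rolipram phosphodiesterase inhibitor present; the protocol text gives 20 µM as final concentration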
# Target sequence (P43116 whole entry, looked up): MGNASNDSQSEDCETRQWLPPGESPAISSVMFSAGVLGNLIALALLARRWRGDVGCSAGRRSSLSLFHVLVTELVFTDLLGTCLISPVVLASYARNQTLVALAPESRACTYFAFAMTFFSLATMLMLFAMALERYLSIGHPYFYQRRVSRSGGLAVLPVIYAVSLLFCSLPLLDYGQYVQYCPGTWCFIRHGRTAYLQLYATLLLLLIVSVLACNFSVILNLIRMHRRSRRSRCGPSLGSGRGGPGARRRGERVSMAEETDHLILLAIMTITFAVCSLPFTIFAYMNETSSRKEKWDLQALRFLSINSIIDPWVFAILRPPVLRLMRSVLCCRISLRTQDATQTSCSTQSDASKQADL
# EP2 mod: modulates human prostaglandin E2 receptor EP2 signaling; P43116; EP2-expressing cells, cAMP HTRF FRET, PGE2 co-stimulation; AID 940; induction, % at 25 µM; 260,000 compounds, 0.83% hits;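 active = compounds whose cAMP rise, as percent of the full-agonist control response, exceeds 60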;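 note: rat C6 glioma line stably carrying human EP2 under a CMV promoter; the protocol text gives 20 µM as final concentration; 100% = response of wells given 1 µM PGE2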
# eIF4E 4G PPI: inhibitors of eIF4E and eIF4G interaction in translation initiation; TR-FRET eIF4E-eIF4GI(517-606) binding, 2 h; inhibition, % at 21.7 µM; AID 782; P63073+Q04637; 220,000 compounds, 0.37% hits;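 active = inhibition above about 30%, limit read from the data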;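 note: 0% = full FRET control wells and 100% = background wells lacking eIF4GI fragment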
# PERK inh: inhibitors of human PERK kinase; Q9NZJ5; 220,000 compounds, 0.17% hits; CHO PERK-DD fusion, SEAP luminescence translation reporter; inhibition, % at 5.6 µM;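 active = inhibition above the mean inhibition of all tested compounds plus 3 SD, set separately per screening campaign, cut at about 2.9% in these data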;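 note: PERK kinase domain activated by AP20187 dimerizer at 100 nM; 0% = DMSO with dimerizer and 100% = rapamycin at 8.4 µM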
# * marks the source's active call; other numbers are inactive results; . = no result shown; ! = not active in a repeat; [ ] = remark or other dose.
SMILES,EP2 antag,EP2 mod,eIF4E 4G PPI,PERK inh
COc1ccccc1CC(=O)N1CCC[C@H]1Cn1nc(-c2ccc(F)cc2)ccc1=O,.,-38,.,.
CN1CC(c2ccccn2)C2(SC(=S)N(Cc3ccccc3)C2=O)C12C(=O)Nc1ccccc12 (centres undefined),7,25,4,-1
CC(O)CNc1nc2c(c(=O)n(C)c(=O)n2C)n1Cc1cccc(Br)c1 (centres undefined),6,21,3,0
CC(C)C(c1nnnn1C(C)(C)C)N1CCN(C2CCCC2)CC1 (centres undefined),9,-13,.,.
CCCn1c(SCC(=O)Nc2ccccc2N2CCCCC2)nc2c1c(=O)n(C)c(=O)n2C,22,78*!,4,-1
CCN(CC)S(=O)(=O)c1ccc(OC)c(NC(=O)COc2ccc3c(C)cc(=O)oc3c2)c1,67*,10,-16,0
Cc1ccc2[nH]c(=O)c(CN(Cc3cccnc3)C(=O)Nc3ccc(Cl)cc3)cc2c1,14,-31,.,.
CCC(=O)Nc1ccc(NC(=O)C(C)(C)C)cn1,16,-20,.,.
COc1cc2c(cc1O)[C@@H](c1cc(O)c(O)c(OC)c1)[C@](O)(C(=O)O)[C@@H](CO)[C@@H]2O,54*,7,.,.
Cc1ccc(-c2cc(C(=O)Nc3cc(C)on3)c3ccccc3n2)cc1,15,14,-2,0
CCC(c1nnnn1Cc1ccco1)N(Cc1cc2c(C)cc(C)cc2[nH]c1=O)C1CCCCC1 (centres undefined),5,15,.,.
Cc1cccc(N2CC(C(=O)OCC(=O)c3ccc(OC(=O)c4cccs4)cc3)CC2=O)c1C (centres undefined),120*,-21,0,1
Cc1cc(NS(=O)(=O)c2ccc(NC(=S)NC(=O)c3ccc(F)cc3)cc2)no1,46*!,-142,1,1
Cc1ccccc1OC1C(=O)N(C2CCCC2)C1c1ccc2c(c1)OCO2 (centres undefined),9,61*,.,.
CCc1c(-c2ccccc2)nc(N)c(C#N)c1-c1ccc2c(c1)OCO2,17,6,.,.
O=C(Nc1ccc2c(c1)OCCO2)C1CCN(c2ccc(S(=O)(=O)N3CCCC3)cc2)CC1,24,-3,.,.
O=C(Cn1nc2ccccc2n1)N/N=C/c1cc(Cl)cc([N+](=O)[O-])c1O,-2,-17,1,2
O=C(O)CSc1nnc2c(n1)[nH]c1ccccc12,6,12,-3,1
O=C(O)CNc1ccccc1C(=O)O,10,7,-3,3.0*
N#C/C(=C\c1ccc(N2CCOCC2)c([N+](=O)[O-])c1)c1nc2ccccc2[nH]1,30,-22,-1,0
CCOC(=O)n1c(=O)n(Cc2cccc(C)c2)c2ccccc21,7,64*,5,1
CCc1nc2sc3c(c2c2nnc(SCC(=O)Nc4cc(OC)cc(OC)c4)n12)CCCC3,12,-54,.,.
CCOC(=O)/C(=N/Nc1ccccc1)c1csc(Nc2ccccc2)n1,13,20,16,0
CO[C@H]1C=CO[C@@]2(C)Oc3c(C)c(O)c4c(O)c(c(C=NN5CCN(C)CC5)c(O)c4c3C2=O)NC(=O)C(C)=CC=C[C@H](C)[C@H](O)[C@@H](C)[C@@H](O)[C@@H](C)[C@H](OC(C)=O)[C@@H]1C,13,5,-2,0
C[N@@+]1(CC[N@+]2(C)CCC[C@@H]2c2cccnc2)CCC[C@@H]1c1cccnc1,47*,26,.,.
SMILES,EP2 antag,EP2 mod,eIF4E 4G PPI,PERK inh
CCc1sc(-c2cc3ccc(O)cc3oc2=O)nc1-c1ccccc1,10,10,.,.
Cc1ccc(CN2C(=O)C(C)Oc3ccc(C)cc32)cc1 (centres undefined),9,83*,.,.
CCOC(=O)Cn1ncc2c3sc(C)cc3n(Cc3ccc(F)cc3)c2c1=O,6,14,.,.
COc1ccc2cc3c(N)nn(C(=O)c4cccc(F)c4)c3nc2c1,2,-33,75*,0
CC(C)C1NC(=S)N(C2CCCCC2)C1=O (centres undefined),10,20,-1,1
O=C1CSC(=Nc2ccccc2)N1Cc1ccccc1,7,51,-3,1
CC1=CC2=NC(=O)CC(C)(C(=O)N(CC(=O)NC3CCCC3)c3cc(C)cc(C)c3)N2C=C1 (centres undefined),7,19,35*,0
O=C(c1ccco1)N(Cc1ccco1)c1nc(-c2ccccc2)cs1,10,78*,.,.
O=c1[nH]c2ccc(Cl)cc2c(-c2ccccc2)c1CN1CCOCC1,6,20,-8,-1
CCn1c(SCC(=O)Nc2ccc(C)c(C)c2)nnc1-c1cccnc1,10,20,.,.
COC(=O)c1ccc(CSc2nc3ccccc3s2)o1,7,-15,2,1
CC(=O)Nc1ccc(-n2nnnc2SCC(=O)Nc2ccc(C)cc2)cc1,8,-90,.,.
CCN1C(=O)c2cccc3c(NC(=O)C(C)(C)C)ccc1c23,50*,-11,4,0
COc1ccccc1NC(=O)N(Cc1ccc(C)cc1)Cc1cc2cc(OC)c(OC)cc2[nH]c1=O,13,19,.,.
CCCC(c1nnnn1Cc1ccco1)N(Cc1cc2cc(C)ccc2[nH]c1=O)C1CCCC1 (centres undefined),12,68*,.,.
S=c1nc(COc2ccccc2)[nH]c2ccccc12,19,66*,.,.
C=CCOC(=O)c1cc(-c2ccc(/C=C3\C(=O)NC(=O)C(C#N)=C3C)o2)ccc1Cl,8,-31,60*[fluorescence artefact?],1
O=C(Oc1c(Br)cc(C(=S)N2CCOCC2)cc1Br)c1ccc(Cl)cc1,.,35,49*,1
Nc1nc(NCc2ccccc2)nc(NCc2ccccc2)c1[N+](=O)[O-],4,31,-1,0
COc1cccc(-c2cc(C(F)(F)F)nc(NCc3ccco3)n2)c1,7,28,-3,0
CCCS(=O)(=O)N1CCN(S(=O)(=O)c2ccccc2)CC1,9,14,64*,-1
CCN1/C(=C/c2ccc3cc(C)ccc3[n+]2CC)Sc2ccccc21,55*,-71,5,-1
Cc1ccccc1CSc1nncn1N,8,18,46*,-1
COc1cc2cc(C(c3nnnn3C3CCCC3)N(C)C3CCCCC3)c(=O)[nH]c2cc1OC (centres undefined),8,21,30*,0
COc1ccc(-n2c(SC(C)C(=O)Nc3c(C)cccc3C)nnc2-c2ccncc2)cc1 (centres undefined),13,-9,.,.
SMILES,EP2 antag,EP2 mod,eIF4E 4G PPI,PERK inh
COc1ccc(-c2nc(NC(=O)c3[nH]c(C)c(C(C)=O)c3C)sc2C)cc1,100*,-64,1,0
COc1ccc(OC)c(NC2c3ncccc3C(=O)N2Cc2ccco2)c1 (centres undefined),7,22,-1,0
CCOc1ccc(N2CC(C(=O)Nc3cccc(F)c3)CC2=O)cc1 (centres undefined),4,-31,.,.
CCOc1cc(C2CC(=O)Nc3cc(C)c(C)cc32)ccc1O (centres undefined),6,64*,.,-1
OCCOCCN1CCN(C(c2ccccc2)c2ccc(Cl)cc2)CC1 (centres undefined),20,15,-3,-1
CCN1/C(=C/c2ccc3cc(C)ccc3[n+]2CC)Sc2cc(C)c(C)cc21,76*,-54,10,0
CC(C)NC(=O)C1CCN(C(=O)c2cc3sccc3n2Cc2ccc(F)cc2)CC1,-5,-22,2,0
Cc1ccc(-c2nc3c(c(=O)[nH]c(=O)n3Cc3ccccc3)n2C)s1,2,-3,11,-1

# Bioassay records deposited in PubChem BioAssay by several laboratories.
